Experimental findings from PubChem BioAssay (Tox21) are described below.

Test [1] concerns the target Acetylcholinesterase (Homo sapiens) (UniProt P22303). The test can be described thus: Acetylcholinesterase (AChE) small molecule antagonists: fluorescence cell-based qHTS assay (AID 1347398; calls by dose curve; further: nearly all actives have a fitted effect of over 50% in size). Conditions: Potency: AChE activity. Put shortly: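 Cellular AChE activity read as thiocholine from acetylthiocholine hydrolysis, detected by Thiolite Green fluorescence at 490/520 nm after 40 min at room temperature. Compounds were pre-incubated 30 min at 37 C on adherent SH-SY5Y cells.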
A general note: Quantitative high-throughput screening tests each substance at several concentrations.

Test [2] has the same target. Kind of test: Acetylcholinesterase (AChE) small molecule antagonists: enzyme-based qHTS assay with human liver microsomes (AID 1347399; calls by dose curve; further: nearly all actives have a fitted effect of over 60% in size). The conditions noted are these: Potency: qHTS inhibition. Put shortly:
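Recombinant human AChE (50 mU/mL in the enzyme mix) and human liver microsomes (0.25 mg/mL final) were preincubated with compound and NADPH (0.25 mg/mL final) for 30 min at 37 C. Acetylthiocholine/DTNB was then added; thiocholine was read colorimetrically after 10 min at room temperature.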

The target of test [3] is Cytochrome P450 2D6 (Homo sapiens) (UniProt P10635). The test can be described thus: Cytochrome P450 Family 2 Subfamily D Member 6 (CYP2D6) small molecule antagonists: luciferase reporter qHTS assay (AID 1671196). Further: nearly all actives have a fitted effect of over 50% in size. Further: potency means the concentration at half of the fitted maximal effect. Put shortly: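 Luminogenic proluciferin substrate, CYP2D6 enzyme; 10 min RT preincubation with compound, NADPH regeneration system added, 1 h RT. Stop/detection reagent, 20 min RT, luminescence read (RLU). Signal proportional to CYP activity.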
(In a reporter assay the amount or activity of a reporter protein is the signal.)

The target in test [4] is Cytochrome P450 2C19 (Homo sapiens) (UniProt P33261). Kind of test: Cytochrome P450 Family 2 Subfamily C Member 19 (CYP2C19) small molecule antagonists: luciferase reporter qHTS assay (AID 1671197). Further: nearly all actives have a fitted effect of over 65% in size. Further: potency means the concentration at half of the fitted maximal effect. The procedure, abridged: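 Inhibition of CYP2C19 was scored from loss of luminescence in a P450-Glo proluciferin substrate assay, NADPH-started and run 1 h at 37C, with ketoconazole as positive control.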

Test [5] has as its target Cytochrome P450 3A4 (Homo sapiens) (UniProt P08684). Kind of test: Cytochrome P450 Family 3 Subfamily A Member 4 (CYP3A4) small molecule antagonists: luciferase reporter qHTS assay (AID 1671201). Further: nearly all actives have a fitted effect of over 50% in size. Further: potency means the concentration at half of the fitted maximal effect. Put shortly:
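Recombinant human CYP3A4 converts a proluciferin substrate to luciferin over 1 h at room temperature after NADPH regeneration solution is added (compound preincubated 10 min); detection reagent stops reaction, luminescence read 20 min later as relative units.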

The target of test [6] is Cytochrome P450 1A2 (Homo sapiens) (UniProt P05177). Kind of test: Cytochrome P450 Family 1 Subfamily A Member 2 (CYP1A2) small molecule antagonists: luciferase reporter qHTS assay (AID 1671199). Further: nearly all actives have a fitted effect of over 50% in size. Further: potency means the concentration at half of the fitted maximal effect. Put shortly: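 Luminescence readout (relative luminescence units) after luciferin detection reagent, 20 min RT. Preceded by 1 h room-temperature CYP1A2 reaction with NADPH regeneration solution following 10 min compound preincubation with enzyme and proluciferin substrate. Furafylline positive control.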

Test [7] deals with Voltage-gated inwardly rectifying potassium channel KCNH2 (Homo sapiens) (UniProt Q12809). Kind of test: Human Ether-a-go-go-Related Gene (hERG) channel small molecule antagonists: fluorescence cell-based qHTS assay (AID 1671200). Further: nearly all actives have a fitted effect of over 50% in size. Further: potency means the concentration at half of the fitted maximal effect. Put shortly: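 Thallium flux as potassium surrogate: FluxOR II dye loaded 1 h at room temperature into hERG-expressing U2OS cells, then stimulus buffer added after 10 min. Kinetic 480 nm excitation/540 nm emission read, 2 min.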
A general note: hERG is a cardiac potassium channel; its block is linked to QT prolongation.

Test [8] concerns the target Cytochrome P450 2C9 (Homo sapiens) (UniProt P11712). The test can be described thus: Cytochrome P450 Family 2 Subfamily C Member 9 (CYP2C9) small molecule antagonists: luciferase reporter qHTS assay (AID 1671198). Further: nearly all actives have a fitted effect of over 50% in size. Further: potency means the concentration at half of the fitted maximal effect. The procedure, abridged: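 Enzyme-substrate mix preincubated with compound 10 min at room temperature; reaction started with NADPH regeneration solution, 1 h 37C. Luminescent luciferin product read after 20 min detection reagent.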

A number with no mark means an inactive call. Inconclusive results are not listed. The source made the active and inactive calls. Unless noted, the call rests on the fitted dose curve; in most records, active means well fitted curve in the direction sought with a large enough effect in the repeat runs; inconclusive means weak or mixed curves; inactive means no such curve, though single readings can be large; an effect the other way counts as inactive or inconclusive.

Sequence of Acetylcholinesterase (Homo sapiens) (P22303 whole entry, looked up): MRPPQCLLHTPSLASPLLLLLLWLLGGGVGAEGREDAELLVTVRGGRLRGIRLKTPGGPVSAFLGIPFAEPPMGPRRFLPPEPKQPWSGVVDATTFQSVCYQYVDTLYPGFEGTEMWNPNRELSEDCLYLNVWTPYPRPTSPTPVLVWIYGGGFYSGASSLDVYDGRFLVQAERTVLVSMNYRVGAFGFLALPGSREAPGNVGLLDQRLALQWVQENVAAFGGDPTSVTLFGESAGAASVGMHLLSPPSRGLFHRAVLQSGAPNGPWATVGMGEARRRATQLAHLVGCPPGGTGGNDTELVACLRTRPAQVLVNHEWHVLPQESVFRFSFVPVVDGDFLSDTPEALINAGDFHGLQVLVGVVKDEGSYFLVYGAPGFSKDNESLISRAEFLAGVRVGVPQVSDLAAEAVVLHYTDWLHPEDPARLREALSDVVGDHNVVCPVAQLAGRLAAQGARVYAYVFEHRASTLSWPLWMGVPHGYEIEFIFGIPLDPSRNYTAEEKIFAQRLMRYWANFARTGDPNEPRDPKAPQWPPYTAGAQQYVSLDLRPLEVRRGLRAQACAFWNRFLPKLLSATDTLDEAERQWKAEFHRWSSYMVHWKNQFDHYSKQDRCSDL
Sequence of Cytochrome P450 3A4 (Homo sapiens) (P08684 whole entry, looked up): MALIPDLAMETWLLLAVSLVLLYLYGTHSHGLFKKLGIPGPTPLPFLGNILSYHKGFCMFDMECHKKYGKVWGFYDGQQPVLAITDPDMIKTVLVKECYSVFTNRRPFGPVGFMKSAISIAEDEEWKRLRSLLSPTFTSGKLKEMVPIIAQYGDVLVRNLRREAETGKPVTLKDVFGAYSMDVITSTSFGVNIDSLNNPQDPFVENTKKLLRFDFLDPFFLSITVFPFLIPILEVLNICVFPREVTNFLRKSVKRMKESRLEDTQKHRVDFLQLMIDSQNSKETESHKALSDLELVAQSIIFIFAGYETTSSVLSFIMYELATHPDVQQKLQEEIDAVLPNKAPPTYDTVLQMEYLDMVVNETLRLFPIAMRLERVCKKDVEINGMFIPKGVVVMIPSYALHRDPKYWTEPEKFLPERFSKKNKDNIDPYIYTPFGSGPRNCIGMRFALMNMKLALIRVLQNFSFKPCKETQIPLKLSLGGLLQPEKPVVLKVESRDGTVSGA
Sequence of Cytochrome P450 2D6 (Homo sapiens) (P10635 whole entry, looked up): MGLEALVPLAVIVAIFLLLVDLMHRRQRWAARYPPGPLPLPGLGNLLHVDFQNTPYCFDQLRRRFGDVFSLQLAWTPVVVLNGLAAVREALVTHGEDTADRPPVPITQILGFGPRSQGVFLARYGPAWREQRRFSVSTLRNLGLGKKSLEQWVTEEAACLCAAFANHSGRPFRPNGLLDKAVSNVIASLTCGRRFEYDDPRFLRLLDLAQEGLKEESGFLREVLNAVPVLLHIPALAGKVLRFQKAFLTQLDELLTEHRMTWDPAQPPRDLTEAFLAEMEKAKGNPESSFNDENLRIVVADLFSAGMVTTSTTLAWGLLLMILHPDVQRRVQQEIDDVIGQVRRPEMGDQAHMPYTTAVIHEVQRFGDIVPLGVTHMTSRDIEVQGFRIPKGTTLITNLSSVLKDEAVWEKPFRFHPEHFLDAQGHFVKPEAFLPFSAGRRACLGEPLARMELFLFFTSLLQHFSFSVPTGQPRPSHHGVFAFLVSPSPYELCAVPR
Sequence of Voltage-gated inwardly rectifying potassium channel KCNH2 (Homo sapiens) (Q12809 whole entry, looked up): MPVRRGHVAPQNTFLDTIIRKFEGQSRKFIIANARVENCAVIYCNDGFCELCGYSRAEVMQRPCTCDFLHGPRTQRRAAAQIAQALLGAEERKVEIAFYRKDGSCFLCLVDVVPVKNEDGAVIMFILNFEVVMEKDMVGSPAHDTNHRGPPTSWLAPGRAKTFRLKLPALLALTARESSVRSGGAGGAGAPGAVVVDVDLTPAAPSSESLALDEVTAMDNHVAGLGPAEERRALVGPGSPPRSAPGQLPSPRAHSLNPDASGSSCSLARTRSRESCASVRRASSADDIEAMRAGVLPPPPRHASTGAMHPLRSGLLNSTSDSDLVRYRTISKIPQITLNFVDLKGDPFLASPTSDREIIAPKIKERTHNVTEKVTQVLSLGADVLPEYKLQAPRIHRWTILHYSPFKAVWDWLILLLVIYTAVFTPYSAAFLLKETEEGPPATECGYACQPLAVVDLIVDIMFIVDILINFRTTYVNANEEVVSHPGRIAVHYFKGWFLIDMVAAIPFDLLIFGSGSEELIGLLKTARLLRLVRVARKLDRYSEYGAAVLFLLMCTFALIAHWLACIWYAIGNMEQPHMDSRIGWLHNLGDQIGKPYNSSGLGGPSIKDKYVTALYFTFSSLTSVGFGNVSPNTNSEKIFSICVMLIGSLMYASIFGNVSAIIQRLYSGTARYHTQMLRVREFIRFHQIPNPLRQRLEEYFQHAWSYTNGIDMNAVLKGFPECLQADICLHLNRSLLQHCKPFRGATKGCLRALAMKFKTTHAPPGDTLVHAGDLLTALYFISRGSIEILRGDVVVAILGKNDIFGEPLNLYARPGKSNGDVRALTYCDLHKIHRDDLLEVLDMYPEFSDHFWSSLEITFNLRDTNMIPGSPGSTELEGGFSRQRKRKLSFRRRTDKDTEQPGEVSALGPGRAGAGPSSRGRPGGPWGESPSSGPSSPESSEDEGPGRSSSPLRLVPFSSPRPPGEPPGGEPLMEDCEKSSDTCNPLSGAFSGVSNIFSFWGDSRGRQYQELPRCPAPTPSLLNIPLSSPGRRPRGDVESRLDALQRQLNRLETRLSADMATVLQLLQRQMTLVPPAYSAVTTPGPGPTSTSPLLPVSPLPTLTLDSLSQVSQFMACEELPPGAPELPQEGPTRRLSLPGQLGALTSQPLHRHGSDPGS
Sequence of Cytochrome P450 2C9 (Homo sapiens) (P11712 whole entry, looked up): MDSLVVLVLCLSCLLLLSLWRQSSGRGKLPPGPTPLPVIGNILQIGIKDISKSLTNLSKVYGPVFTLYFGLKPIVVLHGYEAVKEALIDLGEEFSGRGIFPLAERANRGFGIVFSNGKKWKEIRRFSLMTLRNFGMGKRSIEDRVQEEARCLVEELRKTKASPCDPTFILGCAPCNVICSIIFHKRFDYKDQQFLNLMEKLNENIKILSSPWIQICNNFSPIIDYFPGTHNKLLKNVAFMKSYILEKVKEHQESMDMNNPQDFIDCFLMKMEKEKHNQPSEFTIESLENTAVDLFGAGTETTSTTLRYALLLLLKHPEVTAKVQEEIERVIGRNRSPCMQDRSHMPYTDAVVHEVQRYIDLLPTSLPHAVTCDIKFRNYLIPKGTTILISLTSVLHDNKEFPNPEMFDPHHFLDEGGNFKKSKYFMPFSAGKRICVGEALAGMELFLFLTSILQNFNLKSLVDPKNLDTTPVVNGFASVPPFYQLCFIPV
Sequence of Cytochrome P450 2C19 (Homo sapiens) (P33261 whole entry, looked up): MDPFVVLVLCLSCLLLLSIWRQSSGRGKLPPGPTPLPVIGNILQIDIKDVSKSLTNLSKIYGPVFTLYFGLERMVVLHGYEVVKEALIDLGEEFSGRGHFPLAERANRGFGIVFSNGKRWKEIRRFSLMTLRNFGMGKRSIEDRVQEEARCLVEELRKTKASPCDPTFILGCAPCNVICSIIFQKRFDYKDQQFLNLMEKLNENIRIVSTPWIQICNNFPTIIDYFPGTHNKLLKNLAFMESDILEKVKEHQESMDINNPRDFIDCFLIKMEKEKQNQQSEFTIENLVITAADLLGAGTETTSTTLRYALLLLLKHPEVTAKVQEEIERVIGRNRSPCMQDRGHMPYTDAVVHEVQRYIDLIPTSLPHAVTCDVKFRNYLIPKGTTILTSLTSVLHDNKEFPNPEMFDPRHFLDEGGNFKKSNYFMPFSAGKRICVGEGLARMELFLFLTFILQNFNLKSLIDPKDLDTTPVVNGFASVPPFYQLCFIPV
Sequence of Cytochrome P450 1A2 (Homo sapiens) (P05177 whole entry, looked up): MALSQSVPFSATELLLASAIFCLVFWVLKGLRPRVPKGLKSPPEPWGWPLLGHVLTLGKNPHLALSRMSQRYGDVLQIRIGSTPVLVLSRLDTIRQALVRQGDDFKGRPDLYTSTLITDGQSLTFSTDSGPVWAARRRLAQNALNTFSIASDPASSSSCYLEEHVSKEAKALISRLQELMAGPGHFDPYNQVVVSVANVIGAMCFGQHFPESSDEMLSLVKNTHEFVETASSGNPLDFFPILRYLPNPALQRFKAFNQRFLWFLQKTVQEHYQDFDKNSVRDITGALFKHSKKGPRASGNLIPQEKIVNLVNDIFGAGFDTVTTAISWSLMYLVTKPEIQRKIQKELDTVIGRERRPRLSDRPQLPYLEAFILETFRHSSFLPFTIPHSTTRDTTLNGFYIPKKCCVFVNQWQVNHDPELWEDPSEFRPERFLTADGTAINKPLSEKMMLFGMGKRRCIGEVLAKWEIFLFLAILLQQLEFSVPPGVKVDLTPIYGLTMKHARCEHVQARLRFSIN

Regarding `C[C@]12CC[C@H]3[C@@H](CCC4=CC(=O)CC[C@@]43C)[C@@H]1CC[C@@H]2C(=O)O`, the Potency result in test [1], in test [2], in test [3], in test [4] and in test [5] was “inactive” each time.
As for `O=C(O)c1cccc(Cl)c1`, the Potency entry in test [1], in test [2], in test [3], in test [7] and in test [5] was “inactive” each time. The Potency in test [6] is 40 µM (active).
In the case of `NC(=O)O`, the Potency entry in test [1], in test [2], in test [3], in test [8], in test [6] and in test [5] was “inactive” each time.
Consider `CCCCOC(=O)c1ccccc1C(=O)O`, for which the Potency result in test [1], in test [2], in test [3], in test [7] and in test [5] was “inactive” in each case.
With `c1coc(-c2nc3ccccc3[nH]2)c1`, the Potency result in test [1], in test [2], in test [8], in test [7] and in test [5] was “inactive” in each case. The Potency was 44.8 µM (active) in test [3] and 7.96 µM (active) in test [6].
Turning to `O=[N+]([O-])c1cccc2cccnc12`, the Potency entry in test [1], in test [2], in test [3], in test [8], in test [7] and in test [5] was “inactive” each time. Further, the Potency in test [6] is 36.5 µM (active).
In the case of `ClC(Br)Br`, the Potency result in test [1], in test [2], in test [3], in test [8], in test [6] and in test [7] was “inactive” each time. Besides, the Potency entry in test [5] is “inactive”.
As for `C(CCOCC1CO1)COCC1CO1` (stereo not drawn), the Potency result in test [1], in test [2], in test [3], in test [8], in test [6] and in test [7] was “inactive” throughout. In test [5], the Potency entry is “inactive”.
In the case of `CCOC(=O)C1(c2ccccc2)CCN(CCc2ccc(N)cc2)CC1`, the Potency entry in test [1], in test [2] and in test [6] was “inactive” each time. Besides, in test [3], the Potency was 3.47 µM (active).
For the compound `COC(=O)COc1ccc(Cl)cc1Cl`, the Potency result in test [1], in test [2], in test [3], in test [8] and in test [5] was “inactive” throughout. Also, the Potency in test [6] is 12.6 µM (active).
`CN1CCN(C(=O)O[C@H]2c3nccnc3C(=O)N2c2ccc(Cl)cn2)CC1`: the Potency entry in test [1], in test [2], in test [3], in test [8], in test [7] and in test [5] was “inactive” in each case. Further, the Potency in test [6] is 27.5 µM (active).
Turning to `C#CCN1C(=O)COc2cc(F)c(N3C(=O)C4=C(CCCC4)C3=O)cc21`, the Potency entry in test [1] and in test [2] was “inactive” throughout. Also, the Potency in test [3] was 44.8 µM (active); in test [8] it was 71 µM (active); in test [6], 3.99 µM (active); in test [5], 35.6 µM (active).
For `COC(=O)C(c1ccccc1)C1CCCCN1` (stereo not drawn), the Potency result in test [1], in test [2], in test [7] and in test [5] was “inactive” each time. The Potency in test [3] was 22.5 µM (active).
As for `CCC(C)(C)c1cc(-n2nc3ccccc3n2)c(O)c(C(C)(C)CC)c1`, the Potency entry in test [1] and in test [2] was “inactive” each time. The Potency is 25.6 µM (active) in test [3] and 36.1 µM (active) in test [6].
On to `Fc1ccc(C2(Cn3cncn3)OC2c2ccccc2Cl)cc1` (stereo not drawn), for which the Potency result in test [1], in test [2] and in test [7] was “inactive” each time. Further, the Potency was 39.9 µM (active) in test [3], 5.64 µM (active) in test [8], 5.03 µM (active) in test [6] and 0.894 µM (active) in test [5].
In the case of `Cc1ncc(CNC(=O)N(CCCl)N=O)c(N)n1`, the Potency result in test [1], in test [2], in test [3], in test [7] and in test [5] was “inactive” in each case.
In the case of `Cc1ncc2n1-c1ccc(Cl)cc1C(c1ccccc1F)=NC2`, the Potency result in test [1], in test [2] and in test [3] was “inactive” each time. In addition, in test [8], the Potency is 17.4 µM (active).
With `COc1cc(OC)nc(NC(=O)NS(=O)(=O)c2ncccc2OCC(F)(F)F)n1`, the Potency entry in test [1], in test [2], in test [3] and in test [5] was “inactive” throughout.
Consider `Nc1cc2c3c(c1)C(c1ccccc1)=N[C@@H](NC(=O)c1cccnc1)C(=O)N3CC2`, for which the Potency entry in test [1], in test [2], in test [3], in test [6] and in test [7] was “inactive” in each case. The values for the Potency in test [8] and in test [5] were 7.1 µM (active) and 11.2 µM (active), respectively.
As to `NC(=S)C(N)=S`, the Potency entry in test [1], in test [2] and in test [7] was “inactive” each time. The Potency in test [3] was 71 µM (active); in test [8], 79.6 µM (active).
Regarding `CCSC(=O)N(CC)C1CCCCC1`, the Potency result in test [1], in test [2], in test [3], in test [6], in test [7] and in test [5] was “inactive” each time.
On to `ClCCCN1CCN(c2cccc(Cl)c2)CC1`, for which the Potency entry in test [1], in test [2] and in test [5] was “inactive” in each case. Also, the Potency was 0.977 µM (active) in test [3] and 15.5 µM (active) in test [6].
`CCC1(c2ccccc2)C(=O)N=C(O)NC1=O` (stereo not drawn): the Potency result in test [1], in test [2], in test [3], in test [7] and in test [5] was “inactive” throughout. In addition, the Potency in test [8] was 61.6 µM (active).
`COc1cc(OC)nc(NC(=O)NS(=O)(=O)c2ncccc2C(=O)N(C)C)n1`: the Potency result in test [1], in test [2], in test [3], in test [8], in test [7] and in test [5] was “inactive” each time.
On to `O=C(CCCN1CCC(n2c(=O)[nH]c3ccccc32)CC1)c1ccc(F)cc1`, for which the Potency result in test [1], in test [2], in test [6] and in test [5] was “inactive” in each case. The values for the Potency in test [3] and in test [7] were 8.71 µM (active) and 1.51 µM (active), respectively.
With `C[N+](C)=CCl`, the Potency result in test [1], in test [2], in test [3], in test [8], in test [6] and in test [5] was “inactive” each time.
Take `COC(=O)c1ccccc1S(=O)(=O)NC(=O)Nc1nc(C)cc(C)n1`: the Potency result in test [1], in test [2], in test [3], in test [8], in test [7] and in test [5] was “inactive” in each case.
As for `CS(=O)(=O)c1cc(C(F)(F)F)ccc1C(=O)c1cnoc1C1CC1`, the Potency result in test [1], in test [2], in test [3], in test [7] and in test [5] was “inactive” each time. For the same compound, the Potency in test [8] was 1.59 µM (active); in test [6], 35.6 µM (active).
As for `CC(COc1ccc(Oc2ccccc2)cc1)Oc1ccccn1` (stereo not drawn), the Potency entry in test [1], in test [2] and in test [5] was “inactive” each time. The Potency was 10 µM (active) in test [4], 15.9 µM (active) in test [8] and 15.9 µM (active) in test [6].
Turning to `CSc1ccc(C(=O)C(C)(C)N2CCOCC2)cc1`, the Potency result in test [1] and in test [2] was “inactive” throughout. In addition, the values for the Potency in test [4], in test [8] and in test [5] were 1.12 µM (active), 20 µM (active) and 2 µM (active), respectively.
Consider `CC(C)CP(=S)(S)CC(C)C`, for which the Potency result in test [1], in test [2], in test [6] and in test [7] was “inactive” throughout. Also, the Potency was 56.4 µM (active) in test [4], 31.7 µM (active) in test [8] and 35.6 µM (active) in test [5].
Turning to `CCCCOC(=O)[C@@H](C)Oc1ccc(Oc2ccc(C#N)cc2F)cc1`, the Potency entry in test [1], in test [2] and in test [5] was “inactive” throughout. Moreover, the Potency in test [4] is 19.9 µM (active); in test [8] it was 7.92 µM (active); in test [6], 31.5 µM (active); in test [7], 4.34 µM (active).
Turning to `CNC(=O)Oc1c(C(C)(C)C)cc(C)cc1C(C)(C)C`, the Potency entry in test [1], in test [2] and in test [7] was “inactive” each time. Besides, the Potency was 2.83 µM (active) in test [4], 6.33 µM (active) in test [8] and 2.83 µM (active) in test [5].
